Targets include C1orf101; C1QTNF1; C1orf105; C1orf61; C2orf82; C6orf105; C6orf58; CA8; CADM4; CAPNS2; CBWD1; CCDC102B; CCDC47; CCDC136; CCDC19; CCDC124; CCDC56.
Common to all, as to test: pooled miR-30 sensor sort-seq; sequence = guide strand
Holding throughout (conditions): shRNA
Also: reference of the scale not given here.

In the assay with C1orf101, TAAAAACACAGCAATCTCCAGA displayed a sensor-assay potency score (higher = more potent) of -0.0485.

In turn, TAGCAGTAGAACTTGCCGGTGA showed a sensor-assay potency score (higher = more potent) with C1QTNF1 of 0.148.

AACATCTGGAACTTGAAACAAA registered a sensor-assay potency score (higher = more potent) with C1orf105 of -0.678.

For the sequence TACAATTCTCAAAGGATGCTTT, the sensor-assay potency score (higher = more potent) with C1orf105 was -0.234.

As for TGTATTTTTCATGTTGTTCTTC, in the assay with C1QTNF1, the sensor-assay potency score (higher = more potent) is 0.442.

In the case of TTGACATGTGGAGCACAGCTGT, in the assay with C1orf105, the sensor-assay potency score (higher = more potent) is -0.883.

In the case of TTGAATATTCACTAGGTCGAAA, the sensor-assay potency score (higher = more potent) with C1orf101 is -0.467.

Take TATAACTCATACAATTCTCAAA: the sensor-assay potency score (higher = more potent) with C1orf105 was -1.37.

In the assay with C1orf105, TTTGGGTTGATGAAGACTCATT had a sensor-assay potency score (higher = more potent) of -1.17.

Take TAACTTAATAGTACTTCTGGTA: the sensor-assay potency score (higher = more potent) in the assay with C1orf101 was -0.353.

Consider TAGGTCTCCTTCTGGTTCCAGG, for which the sensor-assay potency score (higher = more potent) with C1QTNF1 was -0.883.

Sequence TTGGTCTCCCAACTTAGCCATG showed a sensor-assay potency score (higher = more potent) with C1orf61 of -1.74.

Turning to AACATCGTCTGTGAGCACCGCA, in the assay with C2orf82, the sensor-assay potency score (higher = more potent) came to 0.28.

With TTGCATGATTCAGCCACACGGG, the sensor-assay potency score (higher = more potent) with C6orf105 was -0.688.

Turning to TAATTCATTAATCATTTCCTGA, the sensor-assay potency score (higher = more potent) with C6orf58 was -0.771.

With TATAGGACCATTGTCTTCCTCC, the sensor-assay potency score (higher = more potent) in the assay with CA8 was -0.229.

TTCTTCTATCTGTAGCTGGGAT: the sensor-assay potency score (higher = more potent) in the assay with CA8 is -0.262.

For the sequence TTATTGGACGCCTCGCAAGTGT, the sensor-assay potency score (higher = more potent) in the assay with CADM4 is -0.6.

Consider TTCTCTGTCTGTACTTCCTGTC, for which the sensor-assay potency score (higher = more potent) in the assay with CADM4 is -0.0405.

On to TTGATAGACACTTGAATCAGGC, for which, in the assay with CAPNS2, the sensor-assay potency score (higher = more potent) was -0.108.

In the assay with CBWD1, TTGTCTAGTAGCTTCATTGATA gave a sensor-assay potency score (higher = more potent) of -0.639.

As to TTGATGATTGTTGCATCTGGAA, the sensor-assay potency score (higher = more potent) with CCDC102B was -0.905.

As to TGCAGGAACATCAACAATCGTT, the sensor-assay potency score (higher = more potent) with CCDC47 is -0.762.

For TTGCCTTCTCTGTTGAGTCGGA, in the assay with CCDC47, the sensor-assay potency score (higher = more potent) is -0.0399.

The sequence TTTGCTAGAAGAAGTATCTGGT displayed a sensor-assay potency score (higher = more potent) with CCDC47 of 0.978.

As to TAACAGGGAAATCTCCTCCCGT, the sensor-assay potency score (higher = more potent) with CCDC136 was -0.529.

TTAGCATTGAGGATAATCTTGC yielded a sensor-assay potency score (higher = more potent) with CCDC19 of 0.12.

Take TTCAATGCAGTACTTCTCGGGA: the sensor-assay potency score (higher = more potent) with CCDC19 is -0.758.

TTTCAGCTGCGACAGCCGCATG returned a sensor-assay potency score (higher = more potent) with CCDC124 of -1.52.

In the assay with CCDC19, TTCTTTTTGGATCTGCTGCTTC came in with a sensor-assay potency score (higher = more potent) of -0.755.

In the case of TTCTCTGTTGAGTCGGAACTTT, the sensor-assay potency score (higher = more potent) with CCDC47 is -0.845.

For TAAAGTAAAGTTGCTCTCCAAA, the sensor-assay potency score (higher = more potent) in the assay with CCDC47 is -1.24.

In turn, TTTGATTCGCTCAAACTCCTCA returned a sensor-assay potency score (higher = more potent) with CCDC19 of 0.0568.

TTCTAGATAATAACTCTCCCAG registered a sensor-assay potency score (higher = more potent) in the assay with CCDC47 of -0.381.

In the assay with CCDC136, TTCAAGTTCATTCTGCATCCGG returned a sensor-assay potency score (higher = more potent) of 0.279.

TTTTGCTAGAAGAAGTATCTGG: the sensor-assay potency score (higher = more potent) with CCDC47 was 0.452.

Regarding TTCTATTTCCTTAAGTTCGCTT, the sensor-assay potency score (higher = more potent) in the assay with CCDC136 was determined as 0.0212.

TAGAGAACGCAGCTCACCTTGG showed a sensor-assay potency score (higher = more potent) with CCDC136 of -0.542.

Sequence TTTTCCTCTTGATCTCATCGAT returned a sensor-assay potency score (higher = more potent) with CCDC19 of 0.115.

For TTGCGGAATCCTCTGCTGCTTG, the sensor-assay potency score (higher = more potent) with CCDC136 was -0.962.

In the case of TTCTGCGCCACTCTCTGTCTGC, the sensor-assay potency score (higher = more potent) with CCDC19 is -0.303.

As to TTCTGCTTCTTGGCATCAGCGG, the sensor-assay potency score (higher = more potent) in the assay with CCDC124 is -0.999.

Consider TTCTGTTTCATGATCTTCTTTC, for which the sensor-assay potency score (higher = more potent) in the assay with CCDC19 was -0.0443.

With TCGAGTAGAAGGTGTAACCATA, the sensor-assay potency score (higher = more potent) with CCDC56 was -1.07.

For TTGGATCTGCTGCTTCTCCAGG, the sensor-assay potency score (higher = more potent) with CCDC19 was -1.06.

In turn, ATCTAGGAAACGCTCCTGGGAA had a sensor-assay potency score (higher = more potent) with CCDC56 of -1.12.

In the assay with CCDC136, TTAAGTTCGCTTTCTTTCTCAT had a sensor-assay potency score (higher = more potent) of -0.0696.

With TTGTTGACTGACAGAGAGCCAA, the sensor-assay potency score (higher = more potent) with CCDC136 was -0.719.

Take TTGTCGTCGTCCTTCCAGTAGG: the sensor-assay potency score (higher = more potent) in the assay with CCDC124 is -1.14.

TTGAGGATAATCTTGCTCATGT registered a sensor-assay potency score (higher = more potent) with CCDC19 of -0.0129.

For TTCATTTCCATTTCTGCACGGA, in the assay with CCDC136, the sensor-assay potency score (higher = more potent) is -0.0377.

For TTGCACTTGATCACTCACTGGC, the sensor-assay potency score (higher = more potent) with CCDC47 was 0.924.

Take TTGAAGGGTATGCTTATCTCGG: the sensor-assay potency score (higher = more potent) with CCDC19 is -0.289.

TTACAAGGAACTCAGGTTCTTA returned a sensor-assay potency score (higher = more potent) in the assay with CCDC136 of -0.441.

In the case of TTTCTGAAGTCTGAGACTCTGC, in the assay with CCDC136, the sensor-assay potency score (higher = more potent) is -0.127.

On to TTTCATTTGCTTCTTTTCCAAC, for which, in the assay with CCDC47, the sensor-assay potency score (higher = more potent) was -1.25.

With TTAAATGTAAACAACAGTGTCC, in the assay with CCDC47, the sensor-assay potency score (higher = more potent) stood at 0.382.

As for TTCAGTAACAGAGTCTTCCATG, in the assay with CCDC47, the sensor-assay potency score (higher = more potent) was -0.75.

Consider TTTCCTCTTGATCTCATCGATG, for which the sensor-assay potency score (higher = more potent) with CCDC19 was -0.984.

In the assay with CCDC136, TTTCTCATGCTCTAACAGGGAA gave a sensor-assay potency score (higher = more potent) of -0.6.

The record behind these values is the OligoGym collection.
